Assay outcomes from PubChem BioAssay.
Rows were chosen to be rich in hits. Some 4.6% of all compounds tested hit in one or more screens of this group.
tim23-1 inh – growth inhibitors of tim23-1 mutant yeast, primary screen, luminescence, uHTS. S. cerevisiae tim23-1 growth, BacTiter-Glo luminescence, 24 h. inhibition, % at 20 µM. hit rate 1.3% among 330,000;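 active means growth inhibition of the mutant yeast at or above 50%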;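 further: temperature-sensitive mutant grown at 25 °C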
tim10-1 inh – growth inhibitors of tim10-1 mutant yeast, primary screen, luminescence, uHTS; S. cerevisiae tim10-1 ts strain growth, BacTiter-Glo, 24 h; inhibition, % at 20 µM; hit rate 2.2% among 330,000;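 active means inhibition of at least 40%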;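 further: mutant grown at 25 °C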
SKKanGAS inh – S. pyogenes SKKanGAS growth inhibitors in kanamycin, primary screen, streptokinase expression inhibitor project, SKKanGAS strain, BacTiter-Glo luminescence. AID 1662, 2009. hit rate 1.3% among 300,000. 6 h. inhibition, % at 7.5 µM;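 active means mean replicate score, as percent of positive control median, at least 50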;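 further: strain carries kanamycin resistance gene driven by streptokinase promoter and grows in 40 µg/ml kanamycin; loss of luminescence reflects streptokinase promoter inhibition or plain growth inhibition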
NALP3 yeast inh – NALP3 inflammasome inhibitors in reconstituted yeast, primary screen, luminescence, uHTS. Yeast reconstituted NLRP3/ASC/caspase-1, beta-gal luminescence, 24 h. inhibition, % at 10 µM. hit rate 0.39% among 330,000. AID 2825, 2010;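 active means inhibition of 50% or more; inactive means inhibition below 50%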
TIM10 inh – growth inhibitors of isogenic TIM10 control yeast, primary screen, counter-screen for tim10-1 yeast inhibitor project, luminescence, uHTS; AID 463195, 2010; hit rate 1.4% among 330,000; inhibition, % at 10 µM; S. cerevisiae TIM10 strain growth, BacTiter-Glo luminescence, 24 h;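 active means inhibition of 40% or more at the single tested concentration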;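 further: wild-type TIM10 isogenic control strain grown at permissive 25 °C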
tim10-1 conf – growth inhibitors of tim10-1 mutant yeast, confirmation, single concentration, luminescence, S. cerevisiae; shares compounds with tim10-1 inh; S. cerevisiae tim10-1 ts strain growth, BacTiter-Glo, 24 h; inhibition, % at 20 µM; hit rate 56% among 7,400; AID 463213, 2010;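 active means inhibition of yeast growth at or above a set limit in either of two repeat tests at 20 µM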;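 further: tim10-1 mutant grown at permissive 25 °C to find synthetic lethal compounds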
Numbers stand for hits; – = inactive; · = no result shown.

SMILES	tim23-1 inh	tim10-1 inh	SKKanGAS inh	NALP3 yeast inh	TIM10 inh	tim10-1 conf
C=C(C)CCC(C)N1CCC(n2nccc2NC(=O)CCOc2ccccc2)CC1 (configuration not stated)	–	–	–	–	–	·
CNc1snc(C)c1C(=O)OC(C)C(=O)Nc1ccc(F)cc1 (configuration not stated)	–	–	·	–	–	·
COc1ccc(CN(Cc2ccccn2)S(=O)(=O)c2ccc(-n3cnnn3)cc2)cc1	–	40	–	–	–	–
C/C(=N\O)c1ccc2c3ccccc3n(C)c2c1	–	44.3	–	–	–	–
CCCn1cc(SCC(=O)Nc2ccc3c(c2)OCO3)c2ccccc21	–	43	–	–	–	–
COC(=O)CSc1nc2c(c(-c3ccco3)c1C#N)CCCC2	–	47	–	–	–	40
CCOc1c(C=C(C#N)C#N)c2ccccc2n1CC	–	42	–	–	–	–
COc1ccc2sc(N(CCCN(C)C)C(=O)c3ccc(S(=O)(=O)N4CCCc5ccccc54)cc3)nc2c1	–	57	–	–	–	32
O=C(Nc1cccc(-n2cnnn2)c1)c1ccoc1COc1ccc(Cl)cc1	–	–	–	–	–	·
COc1ccc(OC)c(/C=C/C(=O)N2C(=O)c3cccc(N)c3C2=O)c1	–	42.3	–	–	–	31.5
COc1cccc(Nc2ncccc2C(=O)Nc2ccccc2)c1	–	53	–	–	–	38
N#Cc1cc(Oc2cccc3cccnc23)c(-n2nnc3ccccc32)cc1C#N	–	48.0	–	–	–	33.2
[O-]/[N+](=C\c1ccco1)c1ccc(Cl)cc1	–	–	–	–	–	·
COc1ccc(CC(=O)O/N=C(\N)Cc2cccc3ccccc23)cc1OC	–	57.7	–	–	–	47.8
COc1ccc(CC(=O)NNC(=S)Nc2ccccc2)cc1Cl	–	–	–	–	–	·
COc1ccc(/C=C2\C(=O)ON=C2c2ccccc2)cc1	–	–	–	–	–	·
CC(=O)c1cc(F)ccc1OCC(=O)Nc1ccc2c(c1)OCO2	–	–	·	–	–	·
O=C(Nc1ccccc1C(=O)N/N=C/c1ccco1)c1ccccc1	–	41	–	–	–	–
Cc1cc(N2C3CCC2CC(O)(c2ccc(F)cc2)C3)nc(-c2ccccc2)n1 (configuration not stated)	–	48	–	–	–	37
O=C(Nc1ccccc1)c1cccnc1NCCc1ccccc1	–	40	–	–	–	32
CCOc1ccc(N2C(=O)C3C4C=CC([C@H]5CC45)[C@@H]3C2=O)cc1 (some centres not stated)	–	–	–	–	–	·
CCOC(=O)N1CCN(C(=O)CCc2c(C)nc3c(c(C)nn3-c3ccc(C)c(C)c3)c2C)CC1	–	–	–	–	–	35
Cc1ccc(NC(=O)CSC2=Nc3ccccc3C3CC=NN23)c(C)c1 (configuration not stated)	–	44	–	–	–	–
O=C(/C=C/c1cccc(Cl)c1)OCc1cn2cc(Cl)ccc2n1	–	43	–	–	–	–
Cn1cc(C(C[N+](=O)[O-])c2ccccc2)c2ccccc21 (configuration not stated)	–	40	–	–	–	49
SMILES	tim23-1 inh	tim10-1 inh	SKKanGAS inh	NALP3 yeast inh	TIM10 inh	tim10-1 conf
O=C1C(Cl)=C(N2CCN(Cc3ccccc3)CC2)C(=O)N1Cc1ccccc1	–	44.0	–	–	–	–
Cc1cc2cc(CCNC(=O)CCCc3ccccc3)c(=O)[nH]c2cc1C	–	–	–	–	–	·
Cc1cc(NC(=O)COC(=O)CCNS(=O)(=O)c2ccccc2)n(-c2ccccc2)n1	–	–	–	–	–	·
O=C(N1CCC(n2nc(-c3ccccc3)oc2=O)CC1)C1(c2ccc(Cl)cc2)CC1	–	53	–	–	–	–
CSc1nc(N)nc2c1ncn2CC(=O)Nc1ccc(C)c(C)c1	–	–	·	–	–	·
COC(=O)c1c(NC(=O)CN2CCC3(O)CCCCC3C2c2ccccc2OC)sc(C)c1C (configuration not stated)	–	40.0	–	–	–	–
CC(C)(Oc1ccc(Cl)cc1)C(=O)NCC1CCCO1 (configuration not stated)	–	–	–	–	–	·
Cc1[nH]c2ccc(C(=O)N3CCN(c4cccc(Cl)c4)CC3)cc2c1C	–	56	–	–	–	–
COc1ccc(NC(=O)c2sc3nc(N4CCCC4)c4c(c3c2N)CC(C)(C)OC4)c(OC)c1	–	–	–	–	–	·
Cc1ccc(NC(=O)c2cc(N3C(=O)CCC3=O)ccc2N2CCOCC2)cc1	–	–	–	–	–	·
Cc1nc(N2CCN(C(=O)COc3ccccc3)CC2)c2c(C)c(C)sc2n1	–	41	–	–	–	–
Nc1cccnc1Sc1ccc(Cl)cc1	–	–	–	–	–	·
COc1cc(/C=C/C(=O)N2C(=O)c3cccc(N)c3C2=O)cc(OC)c1OC	–	43.2	–	–	–	–
COc1ccc(OC)c(NC(=O)CSc2nc3n[nH]c(C)c3c(=N)n2-c2cccc(Cl)c2C)c1	–	43	–	–	–	–
COc1ccc(OC)c(NC(=O)C2CC(=O)N(c3ccc(Br)cc3)C2)c1 (configuration not stated)	–	42.7	–	–	–	–
COc1ccc(OC)c2nc(-c3ccc4c(c3)OCO4)ccc12	–	41	–	–	–	34
CC(=O)Nc1ccc(-c2nnn(CC(=O)c3ccc(F)cc3)n2)cc1Cl	–	–	–	–	–	·
O=C(CN1CCN(c2cnn(-c3ccccc3)c(=O)c2Cl)CC1)NC1CCS(=O)(=O)C1 (configuration not stated)	–	–	·	–	–	·
CCOP(=O)(OCC)/C(C#N)=C/c1ccc(-c2ccc(F)cc2F)o1	–	47	–	–	–	32
CCc1ccccc1NC(=O)CN(C)C(=O)COC(=O)c1c(Cl)cccc1Cl	–	–	·	–	–	·
COC(=O)[C@]1(C)N[C@H](CN(C)S(=O)(=O)c2ccc(OC(F)(F)F)cc2)[C@@H]2C(=O)N(C)C(=O)[C@@H]21	–	–	·	–	–	·
CCOc1cc(Cl)c(S(=O)(=O)NCCCn2ccnc2)cc1Cl	–	–	–	–	–	·
CN(C)C(=O)CSc1nnc(-c2cc(-c3cccs3)nc3ccccc23)o1	–	40	–	–	–	38
O=C(Nc1ccc(Cl)cc1Cl)c1cc2ccccc2o1	–	–	–	–	–	·
COc1ccc(/C=C/C(=O)c2oc3ccc(F)cc3c2C)cc1	–	41	–	–	–	31
CC[C@]12c3[nH]c4cc(-c5ccco5)ccc4c3CCN1C(=O)[C@@H](CC(=O)NCCCN(C)C)C[C@@H]2C(=O)N1CCN(C(=O)c2ccco2)CC1	–	–	·	·	–	·
